Data published in PubChem BioAssay (NCI).
This is part of a sample that, as a whole, favours compounds with a hit. Of some 83,000 tested, about 20% had one in any assay.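 Cells were grown in 96-well plates and exposed to the test compound at a single concentration for 48 hours; results are reported as percent growth, with values below 10 considered active.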 Active and inactive are the calls of the source.

What was measured:
Test in all cases: NCI-60 one-dose screen, 48 h (100 = growth as untreated, 0 = no growth, -100 = all killed)
Conditions in all cases: 10 µM unless noted
SR leukemia = system: SR leukemia
RPMI-8226 leukemia = system: RPMI-8226 leukemia
OVCAR-8 ovarian = system: OVCAR-8 ovarian
OVCAR-5 ovarian = system: OVCAR-5 ovarian
OVCAR-4 ovarian = system: OVCAR-4 ovarian
SK-OV-3 ovarian = system: SK-OV-3 ovarian
IGROV1 ovarian = system: IGROV1 ovarian
OVCAR-3 ovarian = system: OVCAR-3 ovarian
HS 578T breast = system: HS 578T breast
NCI/ADR-RES ovarian = system: NCI/ADR-RES ovarian

Measured: growth

O=C(O)c1ccc(-n2cc(CNc3cccc(Cl)c3)c(-c3ccc(F)cc3)n2)cc1
inactive: SR leukemia 130% | RPMI-8226 leukemia 89.2% | OVCAR-8 ovarian 96.3% | OVCAR-5 ovarian 112% | OVCAR-4 ovarian 100% | SK-OV-3 ovarian 106% | IGROV1 ovarian 102% | OVCAR-3 ovarian 106% | HS 578T breast 106% | NCI/ADR-RES ovarian 97.9%

COc1c(N2CC3CCCNC3C2)c(F)cc2c(=O)c(C(=O)N/N=C/c3ccccc3)cn(C3CC3)c12 (stereo not given)
inactive: RPMI-8226 leukemia 73.1% | OVCAR-8 ovarian 99.9% | OVCAR-5 ovarian 107% | OVCAR-4 ovarian 93.1% | SK-OV-3 ovarian 111% | IGROV1 ovarian 99.6% | OVCAR-3 ovarian 102% | HS 578T breast 97.7% | NCI/ADR-RES ovarian 104%
active: SR leukemia 8.2%

O=S(=O)(Oc1ccc(-c2nnc(Nc3ccccc3)s2)cc1)C(F)(F)C(F)(F)C(F)(F)C(F)(F)C(F)(F)C(F)(F)F
inactive: SR leukemia 19.5% | RPMI-8226 leukemia 105% | OVCAR-8 ovarian 107% | OVCAR-5 ovarian 93.3% | OVCAR-4 ovarian 107% | SK-OV-3 ovarian 108% | IGROV1 ovarian 107% | OVCAR-3 ovarian 108% | HS 578T breast 98.4% | NCI/ADR-RES ovarian 103%

CCOC(=O)C1=NNC(c2ccc(Cl)cc2)C1C(=O)N1C(=S)NC(=O)C1CC(C)C (stereo not given)
inactive: SR leukemia 96.8% | RPMI-8226 leukemia 95% | OVCAR-8 ovarian 100% | OVCAR-5 ovarian 101% | OVCAR-4 ovarian 96.5% | SK-OV-3 ovarian 93.5% | IGROV1 ovarian 77.1% | OVCAR-3 ovarian 113% | HS 578T breast 98.6% | NCI/ADR-RES ovarian 99.9%

N/C(=N\C(N)=N\c1nc2ccccc2s1)c1cccc(F)c1
inactive: SR leukemia 48.4% [5 µM] | RPMI-8226 leukemia 84.4% [5 µM] | OVCAR-8 ovarian 98.9% [5 µM] | OVCAR-5 ovarian 102% [5 µM] | OVCAR-4 ovarian 133% [5 µM] | SK-OV-3 ovarian 93.9% [5 µM] | IGROV1 ovarian 68.4% [5 µM] | OVCAR-3 ovarian 101% [5 µM] | HS 578T breast 93.7% [5 µM] | NCI/ADR-RES ovarian 86.3% [5 µM]

O=C(NCCN1CCCC1)c1ccc(-c2nc3ccc4[nH]ncc4c3c3c2CCCC3)cc1
inactive: OVCAR-8 ovarian 10.9% | OVCAR-5 ovarian 23.5% | OVCAR-4 ovarian 16% | NCI/ADR-RES ovarian 93.2%
active: SR leukemia -24.4% | RPMI-8226 leukemia -15% | SK-OV-3 ovarian 0.026% | IGROV1 ovarian 1.22% | OVCAR-3 ovarian 1.47% | HS 578T breast -1.99%

O=C(CSc1nc2ccccc2c(=O)n1-c1ccc(Cl)cc1)N/N=C/c1ccc(N2CCCCC2)cc1
inactive: SR leukemia 74.8% | RPMI-8226 leukemia 100% | OVCAR-8 ovarian 65.3% | OVCAR-5 ovarian 76.9% | OVCAR-4 ovarian 58.6% | SK-OV-3 ovarian 30.1% | IGROV1 ovarian 55.5% | OVCAR-3 ovarian 32.8% | HS 578T breast 37.9% | NCI/ADR-RES ovarian 39.9%

CS(=O)(=O)Nc1cc(-c2ccc3ncc(C#N)c(NCc4cccc(F)c4)c3c2)cnc1Cl
inactive: OVCAR-5 ovarian 16.4% | OVCAR-4 ovarian 11.3% | NCI/ADR-RES ovarian 23.4%
active: SR leukemia 2.9% | RPMI-8226 leukemia -24.2% | OVCAR-8 ovarian 7.95% | SK-OV-3 ovarian -18.2% | IGROV1 ovarian -42.5% | OVCAR-3 ovarian 2.49% | HS 578T breast -24.8%

CCCCCc1ccc(S(=O)(=O)Nc2cccc(-c3csc(NC(=O)CN4CCN(CCO)CC4)n3)c2)cc1
active: SR leukemia 5.04%
inactive: RPMI-8226 leukemia 20.2% | OVCAR-8 ovarian 91.4% | OVCAR-5 ovarian 101% | OVCAR-4 ovarian 79.2% | SK-OV-3 ovarian 89.5% | IGROV1 ovarian 85.5% | OVCAR-3 ovarian 93.2% | HS 578T breast 69.4% | NCI/ADR-RES ovarian 99%

C=C(C=O)[C@@H]1CC[C@]2(C)[C@H](C(=O)C=C3[C@H]4C[C@](C)(C(=O)OC)CC[C@]4(C)CC[C@]32C)[C@@]1(C)CCC#N
inactive: OVCAR-8 ovarian 13.5% | OVCAR-4 ovarian 20.6% | SK-OV-3 ovarian 102%
active: SR leukemia -9.31% | RPMI-8226 leukemia -16.5% | OVCAR-5 ovarian -25.7% | IGROV1 ovarian 2.58% | OVCAR-3 ovarian -47.2% | HS 578T breast -2.47% | NCI/ADR-RES ovarian -24.3%

CC(=O)C1=C(C)NC(NN)=NC1c1cccc(Cl)c1 (stereo not given)
inactive: SR leukemia 96.5% | RPMI-8226 leukemia 99.7% | OVCAR-8 ovarian 103% | OVCAR-5 ovarian 99.4% | OVCAR-4 ovarian 104% | SK-OV-3 ovarian 102% | IGROV1 ovarian 97.7% | OVCAR-3 ovarian 123% | HS 578T breast 114% | NCI/ADR-RES ovarian 107%

Cc1ccc(-c2nn(-c3ccccc3)cc2/C=C/C(=O)c2ccc(NC(=O)CCCCCCC(=O)NO)cc2)cc1
inactive: SR leukemia 85.4% | RPMI-8226 leukemia 70.5% | OVCAR-8 ovarian 62.5% | OVCAR-5 ovarian 79.2% | OVCAR-4 ovarian 79.8% | SK-OV-3 ovarian 70.7% | IGROV1 ovarian 69.1% | OVCAR-3 ovarian 75.9% | HS 578T breast 47.1% | NCI/ADR-RES ovarian 70.4%

O=C1Nc2ccccc2/C1=C/c1ccc(COCC2CO2)n1-c1ccc(O)cc1 (stereo not given)
inactive: SR leukemia 100% | RPMI-8226 leukemia 95.7% | OVCAR-8 ovarian 101% | OVCAR-5 ovarian 107% | OVCAR-4 ovarian 101% | SK-OV-3 ovarian 114% | IGROV1 ovarian 104% | OVCAR-3 ovarian 111% | HS 578T breast 104% | NCI/ADR-RES ovarian 106%

CCCCCc1ccc(S(=O)(=O)Nc2cccc(-c3csc(NC(=O)CN4CCN(C)CC4)n3)c2)cc1
inactive: OVCAR-8 ovarian 95.9% | OVCAR-5 ovarian 105% | OVCAR-4 ovarian 81.4% | SK-OV-3 ovarian 90.6% | IGROV1 ovarian 83.8% | OVCAR-3 ovarian 75.3% | HS 578T breast 82.1% | NCI/ADR-RES ovarian 93.1%
active: SR leukemia -4.74% | RPMI-8226 leukemia 5.62%
